Data published in PubChem BioAssay AID1159580 (chemical genetic matrix, 2015).
Among all 5,500 compounds or so, about 2,000 (36%) were called active. Not shown: some 18% with an inconclusive outcome. Rule as the data show it: active = normalized growth mostly below about 0.91 (no sharp cut-off); inconclusive = no clear call, values can overlap the other calls; inactive = mostly above about 0.92. This is one part of the list.

Assay: chemical genetic growth profiling, strain panel (AID 1159580);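 also: tested at 20 µM; growth read once vehicle control cultures reached saturation at 30 °C; 1 = growth at the plate median or of vehicle wells; lower values mean less growth of the strain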
Conditions: S. cerevisiae deletion strains, growth OD

Measured: normalized growth

CC1CCN=C(N)S1 (centres undefined)
inactive: locus YAL013W, strain DEP1, stronger effect = lower value 0.997 | locus YAL040C, strain CLN3, stronger effect = lower value 0.98 | locus YER002W, strain NOP16, stronger effect = lower value 1 | locus YNL153C, strain GIM3, stronger effect = lower value 0.947 | locus YNL175C, strain NOP13, stronger effect = lower value 0.991 | locus YNL197C, strain WHI3, stronger effect = lower value 0.99 | locus YNL224C, strain SQS1, stronger effect = lower value 1.02 | locus YOR083W, strain WHI5 (second series), stronger effect = lower value 0.962 | locus YPL241C, strain CIN2, stronger effect = lower value 0.978
